# Test results published in PubChem BioAssay (Tox21).
# “And” between values parts separate entries of the source, which are not always exact repeats. Identical values can stand only once. Results filed as inconclusive are left out. A call without a number means that no potency is given here. Where a structure was tested more than once in an assay, its records may differ in their call. The source made the active and inactive calls. Unless noted, calls come from the whole dose curve.
# Legend:
# [1] = qHTS assay to identify small molecule agonists of the sonic hedgehog signaling (Shh) pathway (AID 1259368);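 note: NIH/3T3-derived 3T3Gli1-Luc cells carrying a stable Gli1-driven firefly luciferase reporter; series mostly up to about 92 µM; nearly all actives have a fitted effect of over 15% in size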
# Method in brief: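 Cells of a mouse NIH/3T3 clone stably expressing luciferase under the Gli1 transcriptional response element are exposed to test chemicals for 24 hr at 37 C. Pathway activation is detected as a rise in luminescence.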
# [2] = qHTS assay to identify small molecule antagonists of the sonic hedgehog signaling (Shh) pathway (AID 1259369); note: nearly all actives have a fitted effect of over 45% in size; note: potency is the fitted concentration of half-maximal effect
# Method in brief: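 Cells are plated and held 4hr at 37 C, compounds (DMSO) are pinned in, conditioned medium is added to stimulate the pathway, and after 24hr luciferase reagent is added for 30min before luminescence is read.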
# [3] = target: Estrogen receptor beta (Homo sapiens) (UniProt Q92731); assay: qHTS assay to identify small molecule agonists of the estrogen receptor beta (ER-beta) signaling pathway (AID 1259377; active = well fitted activation curve with a large enough effect in the signal ratio in the repeat runs, not every such curve was filed as active; the % refers to the signal ratio; note: potency is the fitted concentration of half-maximal effect)
# Method in brief: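 Beta-lactamase reporter readout: fluorescence of LiveBLAzer B/G FRET substrate after 2 h at room temperature, following 16 h compound treatment of ER-beta-UAS-bla HEK293T cells at 37C in 2% charcoal-stripped FBS medium.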
# [4] = target: Estrogen receptor beta (Homo sapiens) (UniProt Q92731); assay: qHTS assay to identify small molecule antagonists of the estrogen receptor beta (ER-beta) signaling pathway (AID 1259378; active = well fitted inhibition curve with a large enough effect in the signal ratio in the repeat runs, not every such curve was filed as active; the % refers to the signal ratio; note: potency is the fitted concentration of half-maximal effect)
# Method in brief: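 ER-beta-UAS-bla HEK293T cells in 2% charcoal-stripped FBS medium treated with compound plus 1nM final 17-beta-estradiol for 16 hr at 37C. Beta-lactamase reporter read by FRET substrate fluorescence after 2 hours at room temperature.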
# [5] = qHTS assay to identify small molecule agonists of the androgen receptor (AR) signaling pathway in the presence of an antagonist - cell viability counter screen (AID 1259379; active = well fitted curve in the direction sought with a large enough effect in the repeat runs; an effect the other way counts as inactive or inconclusive;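 note: MDA-kb2 human breast cancer cells carrying an MMTV luciferase reporter; series mostly up to about 92 µM; nearly all actives have a fitted effect of over 25% in size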)
# Method in brief: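 Cytotoxicity is assessed by CellTiter-Fluor in MDA-kb2 cells carrying an MMTV-driven luciferase reporter. Cells receive 3.0uM nilutamide plus compounds at 15 concentrations and incubate 16 hr at 37C without CO2 before fluorescence reading.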
# [6] = qHTS assay to identify small molecule agonists of the estrogen receptor beta (ER-beta) signaling pathway - cell viability counter screen (AID 1259380; active = well fitted curve in the direction sought with a large enough effect in the repeat runs; an effect the other way counts as inactive or inconclusive; note: nearly all actives have a fitted effect of over 30% in size; note: potency is the fitted concentration of half-maximal effect)
# Method in brief: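 Cytotoxicity is measured in parallel with the reporter screen: after 16 hr compound exposure at 37C and a 2 hr LiveBLAzer step, CellTiter-Glo is added to the same ER-beta-UAS-bla HEK293T wells and luminescence read after 30 min.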
# [7] = target: Androgen receptor (Homo sapiens) (UniProt P10275); assay: qHTS assay to identify small molecule agonists of the androgen receptor (AR) signaling pathway in the presence of an antagonist (AID 1259381); note: nearly all actives have a fitted effect of over 15% in size
# Method in brief: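 Agonist-mode confirmation screen: human MDA-kb2 cells stably expressing luciferase under an MMTV promoter bearing AR and GR response elements, co-treated with 3.0uM nilutamide (final). Luminescence measured after 16hr compound incubation.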
# [8] = qHTS assay to identify small molecule antagonists of the estrogen receptor beta (ER-beta) signaling pathway - cell viability counter screen (AID 1259382; active = well fitted curve in the direction sought with a large enough effect in the repeat runs; an effect the other way counts as inactive or inconclusive; note: nearly all actives have a fitted effect of over 55% in size; note: potency is the fitted concentration of half-maximal effect)
# Method in brief: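 Cytotoxicity counter screen multiplexed with the beta-lactamase antagonist assay: GripTite HEK293T ER-beta-bla cells were treated 16 hr with test chemicals in the presence of 1nM 17-beta-estradiol, and viability was measured by CellTiter-Glo.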
# [9] = target: Estrogen receptor (Homo sapiens) (UniProt P03372); assay: qHTS assay to identify small molecule agonists of the estrogen receptor alpha (ER-alpha) signaling pathway in the presence of an antagonist (AID 1259383); note: top concentration of the series differs between compounds; nearly all actives have a fitted effect of over 15% in size
# Method in brief: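 Agonist-mode confirmation in the presence of the ER antagonist ICI-182,780 at 10.0nM final. Breast-derived VM7Luc4E2 reporter cells were exposed to compounds for 22hr, and ERE-driven luciferase was quantified by luminescence.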
# [10] = qHTS assay to identify small molecule agonists or antagonists of the thyroid stimulating hormone receptor (TSHR) signaling pathway - wild type cell line counter screen (AID 1259384)
# Method in brief: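 Wild-type Hek293 cells, 800/well, 18 h at 37C, then compound with Ro20-1724 for 30 min RT. cAMP by HTRF (cAMP-d2/anti-cAMP cryptate), 1 h RT, fluorescence read. 15 concentrations, triplicates.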
# [11] = target: Thyrotropin receptor (Homo sapiens) (UniProt P16473); assay: qHTS assay to identify small molecule antagonists of the thyroid stimulating hormone receptor (TSHR) signaling pathway (AID 1259385); note: nearly all actives have a fitted effect of over 20% in size; note: potency is the fitted concentration of half-maximal effect
# Method in brief: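 TSHR-HEK293 cells (800/well) plated 18 h, then compounds with Ro20-1724 and TSH at 1.5 ng/mL final, 30 min at room temperature. cAMP quantified by HTRF (cAMP-d2/anti-cAMP-cryptate, 1 h); 15 concentrations in triplicate.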
# [12] = qHTS assay to identify small molecule agonists of the estrogen receptor alpha (ER-alpha) signaling pathway in the presence of an antagonist - cell viability counter screen (AID 1259386; active = well fitted curve in the direction sought with a large enough effect in the repeat runs; an effect the other way counts as inactive or inconclusive;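 note: series mostly up to about 92 µM; cells exposed to compounds for 22 h at 37 °C before the viability read; nearly all actives have a fitted effect of over 30% in size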)
# Method in brief: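 Cytotoxicity was measured in parallel with the ERE-luciferase agonist screen, in the same wells. The cells were VM7Luc4E2, which endogenously express ER-alpha, and treatment was with compounds plus 10.0nM ICI-182,780 for 22hr.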
# [13] = target: Progesterone receptor (Homo sapiens) (UniProt P06401); assay: qHTS assay to identify small molecule agonists of the progesterone receptor (PR) signaling pathway (AID 1346784); note: nearly all actives have a fitted effect of over 30% in size
# Method in brief: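 HEK 293T PR-UAS-bla reporter cells, 2% charcoal-stripped FBS; 6 hr settle at 37C/5% CO2, compound (DMSO) 16 hr, LiveBLAzer B/G FRET substrate 2 hr RT, fluorescence intensity read.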
# [14] = qHTS assay to identify small molecule agonists of the progesterone receptor (PR) signaling pathway - cell viability counter screen (AID 1346799); note: nearly all actives have a fitted effect of over 45% in size; note: potency is the fitted concentration of half-maximal effect
# Method in brief: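 HEK293T PR-UAS-bla, 3,000 cells/well, 2% charcoal-stripped FBS; 6 h settle, compound 16 h at 37C/5% CO2; LiveBLAzer 2 h RT, then CellTiter-Glo 30 min RT, luminescence read.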
# [15] = qHTS assay to identify small molecule antagonists of the TGF-beta/Smad signaling pathway - cell viability counter screen (AID 1346824; active = well fitted curve in the direction sought with a large enough effect in the repeat runs; an effect the other way counts as inactive or inconclusive; note: nearly all actives have a fitted effect of over 50% in size)
# Method in brief: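 SBE-bla HEK 293T cells, incubated overnight, then compound plus 0.25 ng/mL TGF-beta1 (stock added) for 5 hr at 37 C. Viability was read in the same wells by CellTiter-Glo luminescence after 30 min at room temperature.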
# [16] = qHTS assay to identify small molecule agonists of the TGF-beta/Smad signaling pathway - cell viability counter screen (AID 1346829; active = well fitted curve in the direction sought with a large enough effect in the repeat runs; an effect the other way counts as inactive or inconclusive; note: top concentration of the series differs between compounds; nearly all actives have a fitted effect of over 45% in size)
# Method in brief: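 HEK 293T SBE-bla line, 5 hr compound exposure at 37 C, multiplexed CellTiter-Glo viability read by luminescence.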
# [17] = qHTS assay to identify small molecule agonists of the TGF-beta/Smad signaling pathway (AID 1346859; active = well fitted activation curve with a large enough effect in the signal ratio in the repeat runs, not every such curve was filed as active; the % refers to the signal ratio; note: series mostly up to about 77 µM)
# Method in brief: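 Read-out: fluorescence at 460 and 530 nm (405 nm excitation) after a 2 hr room-temperature incubation with beta-lactamase FRET substrate. SBE-bla HEK 293T cells had been treated with test compounds for 5 hr at 37 C.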
# [18] = target: Thyrotropin-releasing hormone receptor (Homo sapiens) (UniProt P34981); assay: qHTS assay to identify small molecule antagonists of the thyrotropin-releasing hormone receptor (TRHR) signaling pathway (AID 1346877; active = well fitted inhibition curve with a large enough effect in the repeat runs, not every such curve was filed as active; note: series mostly up to about 51 µM)
# Method in brief: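 Antagonism is measured as suppression of the calcium response to 1 nM TRH in TRHR-HEK293 cells that have been dye-loaded for 2 h at 37 °C after overnight plating. Each compound is tested at 15 concentrations in triplicate.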
# [19] = qHTS assay to identify small molecule antagonists of the progesterone receptor (PR) signaling pathway - cell viability counter screen (AID 1346798; active = well fitted curve in the direction sought with a large enough effect in the repeat runs; an effect the other way counts as inactive or inconclusive; note: nearly all actives have a fitted effect of over 50% in size; note: potency is the fitted concentration of half-maximal effect)
# Method in brief: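 Luminescence readout (CellTiter-Glo, 30 min, RT) of viability in PR-UAS-bla HEK293T cells exposed to compound and R5020 agonist for 16 hr at 37C, 5% CO2; run in the same wells as the beta-lactamase reporter read.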
# [20] = target: Progesterone receptor (Homo sapiens) (UniProt P06401); assay: qHTS assay to identify small molecule antagonists of the progesterone receptor (PR) signaling pathway (AID 1346795; active = well fitted inhibition curve with a large enough effect in the signal ratio in the repeat runs, not every such curve was filed as active; the % refers to the signal ratio)
# Method in brief: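 Beta-lactamase reporter, HEK293T PR-UAS-bla line; 2% charcoal-stripped FBS; 6 hr pre-incubation, 37C/5% CO2. Compound + R5020 1 nM final, 16 hr. LiveBLAzer B/G FRET substrate, 2 hr RT; fluorescence intensity read.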
# Sequence of Thyrotropin receptor (Homo sapiens) (P16473 whole entry, looked up): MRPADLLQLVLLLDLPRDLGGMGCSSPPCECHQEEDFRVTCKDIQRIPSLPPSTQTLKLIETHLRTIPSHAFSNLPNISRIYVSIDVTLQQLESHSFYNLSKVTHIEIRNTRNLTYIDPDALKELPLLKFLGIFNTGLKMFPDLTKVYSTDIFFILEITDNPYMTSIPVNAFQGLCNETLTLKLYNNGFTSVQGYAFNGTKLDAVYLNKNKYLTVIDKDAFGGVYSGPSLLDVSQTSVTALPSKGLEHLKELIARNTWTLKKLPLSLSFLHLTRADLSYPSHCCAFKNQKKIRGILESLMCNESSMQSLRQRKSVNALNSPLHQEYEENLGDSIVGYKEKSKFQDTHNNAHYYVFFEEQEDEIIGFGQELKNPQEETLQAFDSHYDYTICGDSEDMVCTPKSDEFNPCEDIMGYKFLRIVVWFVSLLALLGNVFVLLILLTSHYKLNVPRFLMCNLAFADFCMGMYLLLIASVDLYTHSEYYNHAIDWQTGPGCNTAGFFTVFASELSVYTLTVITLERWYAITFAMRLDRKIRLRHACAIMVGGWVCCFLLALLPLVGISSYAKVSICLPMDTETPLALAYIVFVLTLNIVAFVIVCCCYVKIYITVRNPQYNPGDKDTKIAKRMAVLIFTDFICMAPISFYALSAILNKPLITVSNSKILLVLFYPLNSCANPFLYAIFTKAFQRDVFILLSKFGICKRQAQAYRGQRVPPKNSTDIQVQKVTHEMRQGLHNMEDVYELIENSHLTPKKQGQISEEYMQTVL
# Sequence of Estrogen receptor (Homo sapiens) (P03372 whole entry, looked up): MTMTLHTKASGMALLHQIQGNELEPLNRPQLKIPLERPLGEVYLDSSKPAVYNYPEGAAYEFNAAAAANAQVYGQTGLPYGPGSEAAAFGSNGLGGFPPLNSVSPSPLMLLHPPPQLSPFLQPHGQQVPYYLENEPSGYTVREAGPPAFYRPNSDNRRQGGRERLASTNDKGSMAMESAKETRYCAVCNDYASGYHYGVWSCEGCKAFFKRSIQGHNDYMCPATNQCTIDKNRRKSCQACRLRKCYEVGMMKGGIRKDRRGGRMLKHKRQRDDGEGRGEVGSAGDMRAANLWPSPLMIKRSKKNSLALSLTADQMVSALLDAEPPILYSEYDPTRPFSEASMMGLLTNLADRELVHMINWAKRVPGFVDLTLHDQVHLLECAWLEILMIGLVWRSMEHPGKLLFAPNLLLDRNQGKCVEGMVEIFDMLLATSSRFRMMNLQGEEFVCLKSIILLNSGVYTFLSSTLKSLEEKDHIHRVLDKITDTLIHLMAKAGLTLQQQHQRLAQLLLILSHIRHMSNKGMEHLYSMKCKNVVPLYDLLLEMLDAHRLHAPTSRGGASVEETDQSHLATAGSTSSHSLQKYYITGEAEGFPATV
# Sequence of Progesterone receptor (Homo sapiens) (P06401 whole entry, looked up): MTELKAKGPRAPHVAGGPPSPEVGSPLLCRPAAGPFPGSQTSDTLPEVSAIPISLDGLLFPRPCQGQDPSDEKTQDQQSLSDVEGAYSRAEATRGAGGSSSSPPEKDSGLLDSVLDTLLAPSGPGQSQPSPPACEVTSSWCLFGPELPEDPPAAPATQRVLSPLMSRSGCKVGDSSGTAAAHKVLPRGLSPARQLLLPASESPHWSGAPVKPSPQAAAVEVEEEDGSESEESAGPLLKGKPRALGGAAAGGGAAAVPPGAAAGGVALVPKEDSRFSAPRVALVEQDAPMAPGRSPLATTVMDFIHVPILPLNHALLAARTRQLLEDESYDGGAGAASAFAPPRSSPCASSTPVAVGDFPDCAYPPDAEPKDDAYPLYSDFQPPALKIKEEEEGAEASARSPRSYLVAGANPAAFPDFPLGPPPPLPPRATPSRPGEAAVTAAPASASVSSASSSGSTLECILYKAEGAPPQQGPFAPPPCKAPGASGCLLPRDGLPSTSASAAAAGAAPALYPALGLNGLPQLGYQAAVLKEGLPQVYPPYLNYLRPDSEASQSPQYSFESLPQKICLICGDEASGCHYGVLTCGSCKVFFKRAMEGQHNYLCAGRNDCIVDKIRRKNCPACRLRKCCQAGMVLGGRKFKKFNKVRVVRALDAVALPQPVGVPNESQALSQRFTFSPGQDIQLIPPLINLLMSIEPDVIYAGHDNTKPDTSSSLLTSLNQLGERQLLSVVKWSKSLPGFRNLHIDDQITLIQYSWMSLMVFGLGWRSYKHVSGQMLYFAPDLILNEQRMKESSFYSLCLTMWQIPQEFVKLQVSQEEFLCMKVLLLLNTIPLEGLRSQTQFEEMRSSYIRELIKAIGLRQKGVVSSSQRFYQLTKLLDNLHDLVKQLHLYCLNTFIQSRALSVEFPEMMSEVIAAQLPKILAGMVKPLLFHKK
# Sequence of Thyrotropin-releasing hormone receptor (Homo sapiens) (P34981 whole entry, looked up): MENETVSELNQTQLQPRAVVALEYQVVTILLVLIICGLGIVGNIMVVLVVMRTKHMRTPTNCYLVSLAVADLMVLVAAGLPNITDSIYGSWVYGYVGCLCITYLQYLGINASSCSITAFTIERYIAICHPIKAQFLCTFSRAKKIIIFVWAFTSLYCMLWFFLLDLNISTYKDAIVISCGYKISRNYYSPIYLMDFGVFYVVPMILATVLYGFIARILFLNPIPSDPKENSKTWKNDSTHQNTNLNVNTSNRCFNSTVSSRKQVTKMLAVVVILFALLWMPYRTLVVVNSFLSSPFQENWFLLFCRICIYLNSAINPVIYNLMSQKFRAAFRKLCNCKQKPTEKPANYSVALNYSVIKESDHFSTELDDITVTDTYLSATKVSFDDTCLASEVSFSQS
# Sequence of Estrogen receptor beta (Homo sapiens) (Q92731 whole entry, looked up): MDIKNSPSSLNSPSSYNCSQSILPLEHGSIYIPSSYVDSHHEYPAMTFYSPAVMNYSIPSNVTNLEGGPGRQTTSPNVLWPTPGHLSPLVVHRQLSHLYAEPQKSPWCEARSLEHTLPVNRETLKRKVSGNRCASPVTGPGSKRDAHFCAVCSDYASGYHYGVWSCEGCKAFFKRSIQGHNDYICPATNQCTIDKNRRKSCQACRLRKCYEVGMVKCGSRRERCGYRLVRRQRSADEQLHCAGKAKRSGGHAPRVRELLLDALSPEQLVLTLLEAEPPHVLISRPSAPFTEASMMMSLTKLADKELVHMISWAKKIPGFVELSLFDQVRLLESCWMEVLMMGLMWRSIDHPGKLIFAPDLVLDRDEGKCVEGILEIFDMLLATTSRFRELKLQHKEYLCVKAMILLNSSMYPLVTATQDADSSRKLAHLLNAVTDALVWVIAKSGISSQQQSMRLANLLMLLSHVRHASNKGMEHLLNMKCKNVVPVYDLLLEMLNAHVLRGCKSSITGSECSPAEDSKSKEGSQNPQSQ
# Sequence of Androgen receptor (Homo sapiens) (P10275 whole entry, looked up): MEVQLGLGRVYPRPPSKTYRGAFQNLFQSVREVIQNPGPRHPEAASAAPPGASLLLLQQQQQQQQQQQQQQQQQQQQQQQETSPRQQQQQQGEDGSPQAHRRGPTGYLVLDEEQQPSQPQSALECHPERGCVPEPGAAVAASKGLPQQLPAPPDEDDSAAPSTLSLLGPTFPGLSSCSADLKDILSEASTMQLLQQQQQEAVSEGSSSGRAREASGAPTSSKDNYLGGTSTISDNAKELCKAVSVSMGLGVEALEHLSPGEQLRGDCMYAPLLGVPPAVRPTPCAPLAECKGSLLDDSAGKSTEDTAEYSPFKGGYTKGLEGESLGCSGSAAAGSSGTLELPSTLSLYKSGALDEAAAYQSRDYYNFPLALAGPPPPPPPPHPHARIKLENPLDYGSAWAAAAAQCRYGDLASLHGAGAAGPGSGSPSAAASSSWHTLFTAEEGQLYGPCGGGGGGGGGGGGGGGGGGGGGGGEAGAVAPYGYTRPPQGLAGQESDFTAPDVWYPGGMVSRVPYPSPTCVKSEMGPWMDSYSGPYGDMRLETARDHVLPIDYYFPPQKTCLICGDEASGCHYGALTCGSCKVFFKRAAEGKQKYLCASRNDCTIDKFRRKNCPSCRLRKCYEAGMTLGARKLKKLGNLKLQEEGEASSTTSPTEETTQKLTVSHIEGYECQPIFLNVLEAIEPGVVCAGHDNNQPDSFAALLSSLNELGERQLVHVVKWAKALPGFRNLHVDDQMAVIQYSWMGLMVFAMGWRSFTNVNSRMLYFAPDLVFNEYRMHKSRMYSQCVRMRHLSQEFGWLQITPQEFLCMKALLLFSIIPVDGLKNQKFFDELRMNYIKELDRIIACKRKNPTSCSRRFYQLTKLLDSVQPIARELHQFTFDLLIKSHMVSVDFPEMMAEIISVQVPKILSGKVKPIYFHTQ
Structure (SMILES),Potency [1],Potency [2],Potency [3],Potency [4],Potency [5],Potency [6],outcome [7],Potency [8],Potency [9],outcome [10],Potency [11],Potency [12],Potency [13],Potency [14],Potency [15],Potency [16],outcome [17],Potency [18],Potency [19],Potency [20]
Cc1ccc2c(n1)Oc1ccc(C(C)C(=O)OCC(=O)N(C)C)cc1C2 (stereo not given),inactive,inactive,inactive,inactive,inactive,inactive,inactive,inactive,inactive,inactive,inactive,inactive,inactive,inactive,inactive,inactive,inactive,inactive,–,–
CN(C)CCC=C1c2ccccc2CCc2ccccc21,inactive,2.73 µM (active) and 9.69 µM (active) and 7.5 µM (active),inactive,68.6 µM (active),–,30.6 µM (active) and 26.6 µM (active),–,15.4 µM (active) and 13.7 µM (active) and 26.6 µM (active),inactive,inactive,68.6 µM (active) and 26.6 µM (active),inactive,–,54.5 µM (active) and 15.4 µM (active) and 16.8 µM (active),inactive,inactive,–,inactive,61.1 µM (active) and 30.6 µM (active) and 16.8 µM (active),–
CCCCOCCOCCOCCO,inactive,inactive,inactive,inactive,–,inactive,–,inactive,inactive,inactive,inactive,inactive,–,inactive,inactive,inactive,inactive,inactive,–,–
CC(C(=O)O)c1cccc(C(=O)c2ccccc2)c1 (stereo not given),inactive,inactive,inactive,inactive,–,inactive,–,inactive,inactive,inactive,inactive,inactive,inactive,inactive,inactive,inactive,–,inactive,inactive,inactive
c1ccc2c(c1)c1cccc3ccc4cccc2c4c31,inactive,inactive,60.7 µM (active) and inactive,inactive,inactive,inactive,inactive,inactive,inactive,inactive,inactive,inactive,inactive,inactive,inactive,inactive,–,inactive,inactive,–
O=C=Nc1ccc(Cc2ccc(N=C=O)cc2)cc1,inactive,inactive,inactive,inactive,inactive,inactive,–,inactive,–,inactive,inactive,inactive,–,inactive,inactive,inactive,inactive,–,–,–
O=P(O)(O)O,inactive,inactive,inactive,inactive,inactive,inactive,–,inactive,–,inactive,inactive,inactive,inactive,inactive,inactive,inactive,inactive,inactive,inactive,inactive
